In PubChem BioAssay:
Results filed as inconclusive are left out. The source made the active and inactive calls.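 Rule for the calls, unless noted: active = normalized viability below 100% at a tested concentration; inactive = the rest.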

Experiments:
[1] = viability loss in pontine glioma line – cell-based, SU-DIPG-XVII, MIPE5.0, CellTiter-Glo, qHTS, dose response (AID 1347060; cut-off not given, nearly all actives have AC50 up to about 26 µM;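 for AC50: cells exposed to compound for 48 hours before viability readout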); conditions: CellTiter-Glo ATP luminescence
[2] = viability loss in pontine glioma line – cell-based, SU-DIPG-XIII, MIPE4.0, CellTiter-Glo, qHTS, dose response (AID 1347061; cut-off not given, nearly all actives have AC50 up to about 37 µM;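 note: cells exposed to compound for 48 hours before readout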); conditions: CellTiter-Glo ATP luminescence
[3] = viability loss in pontine glioma line – cell-based, JHH-DIPG-1, MIPE4.0, CellTiter-Glo, qHTS, dose response (AID 1347062; cut-off not given, nearly all actives have AC50 up to about 27 µM;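 for AC50: cells exposed to compound for two days before readout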); conditions: JHH-DIPG-1 viability, CellTiter-Glo ATP luminescence
[4] = viability loss in pontine glioma line – cell-based, SU-DIPG-IV, MIPE4.0, CellTiter-Glo, qHTS, dose response (AID 1347063; cut-off not given, nearly all actives have AC50 up to about 30 µM;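 note: compound exposure lasted 48 hours before the viability readout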); conditions: CellTiter-Glo ATP luminescence
[5] = viability loss in pontine glioma line – cell-based, SU-DIPG-XIII, MIPE5.0, CellTiter-Glo, qHTS, dose response (AID 1347064; cut-off not given, nearly all actives have AC50 up to about 23 µM;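 for AC50: cells exposed to compound for 48 hours before the viability read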); conditions: CellTiter-Glo ATP luminescence
[6] = viability loss in pontine glioma line – cell-based, SU-DIPG-XXV, MIPE5.0, CellTiter-Glo, qHTS, dose response (AID 1347065; cut-off not given, nearly all actives have AC50 up to about 26 µM;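 note: cells exposed to compound for 48 hours before ATP readout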); conditions: CellTiter-Glo ATP luminescence
[7] = growth inhibition of DIPG cells – cell-based, MIPE4.0 library, CellTiter-Glo luminescence, qHTS (AID 1347066; cut-off not given, nearly all actives have AC50 up to about 30 µM;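 note: cells exposed to compound for 48 hours before readout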); conditions: SU-DIPG-VI viability, CellTiter-Glo ATP luminescence
[8] = JHH-DIPG-1 glioma cell viability, MIPE5.0 library, CellTiter-Glo luminescence, qHTS (AID 1347067; cut-off not given, nearly all actives have AC50 up to about 26 µM;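 note: cells exposed to compound for 48 hours before readout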); conditions: JHH-DIPG-1 glioma viability, CellTiter-Glo ATP luminescence
[9] = growth inhibition of DIPG cells – cell-based, MIPE5.0 library, qHTS (AID 1347068; cut-off not given, nearly all actives have IC50 up to about 30 µM;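 for IC50: cells exposed to compound for 48 hours before viability readout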); conditions: SU-DIPG-XXV viability
[10] = viability loss with induced miR-34 in A549 – imaging, A549 dox-inducible miR-34, nuclei and caspase counts, primary screen (AID 1347080;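 active = compounds whose cell count with miR-34 switched on is under 0.7 times the count with it off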); conditions: A549 miR-34 inducible, Hoechst nuclei count, 48 h
[11] = compounds altering HSF1 focus formation in cells – imaging, Selleck Cancer Library (AID 1347162; in the data active = plate-normalised HSF1 focus index below about 0.46); conditions: human cells, HSF1 nuclear foci imaging, at 10 µM; SSMD: measured here: HSF1 foci SSMD mean; cell count: measured here: cell number; plate-normalised HSF1 focus index: stronger effect = lower value
[12] = MELAS cybrid and Rieske KO viability enhancers – cell-based, MELAS cybrids, Rieske KO mouse fibroblasts, CellTiter-Glo, primary screen (AID 1508586;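 active = mean z-score across replicates of 1.96 or higher in either the MELAS or the Rieske mutant cell line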;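 note: z relative to plate mean and SD of compound and empty wells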); conditions: low glucose
[13] = drug combination growth inhibition, ovarian cancer – cell-based, oncology-focused library, rucaparib conditional, profiling panel (AID 1508598); conditions: patient-derived ovarian cancer cells, CellTiter-Glo viability, 144 h, stronger effect = lower value
[14] = stronger effect = lower value, cell number ratio, induced over uninduced
[15] = measured here: relative caspase fold change +Dox/-Dox
[16] = measured here: total cells with miR-34 induction, stronger effect = lower value
[17] = measured here: total cells without miR-34 induction
[18] = MELAS cybrid survival, CellTiter-Glo 48 h, stronger effect = higher value
[19] = Rieske KO mouse fibroblast survival, CellTiter-Glo 72 h
[20] = at 0.000305 µM, OCI-C5x cells, with rucaparib 10 µM, 100% = cells with rucaparib alone
[21] = at 0.000305 µM, OCI-C5x cells, without rucaparib
[22] = at 0.000305 µM, OCI-P5x cells, with rucaparib 20 µM, 100% = cells with rucaparib alone
[23] = at 0.000305 µM, OCI-P5x cells, without rucaparib
[24] = at 0.00122 µM, OCI-C5x cells, with rucaparib 10 µM, 100% = cells with rucaparib alone
[25] = at 0.00122 µM, OCI-C5x cells, without rucaparib
[26] = at 0.00122 µM, OCI-P5x cells, with rucaparib 20 µM, 100% = cells with rucaparib alone
[27] = at 0.00122 µM, OCI-P5x cells, without rucaparib
[28] = at 0.00488 µM, OCI-C5x cells, with rucaparib 10 µM, 100% = cells with rucaparib alone
[29] = at 0.00488 µM, OCI-C5x cells, without rucaparib
[30] = at 0.00488 µM, OCI-P5x cells, with rucaparib 20 µM, 100% = cells with rucaparib alone
[31] = at 0.00488 µM, OCI-P5x cells, without rucaparib
[32] = at 0.0195 µM, OCI-C5x cells, with rucaparib 10 µM, 100% = cells with rucaparib alone
[33] = at 0.0195 µM, OCI-C5x cells, without rucaparib
[34] = at 0.0195 µM, OCI-P5x cells, with rucaparib 20 µM, 100% = cells with rucaparib alone
[35] = at 0.0195 µM, OCI-P5x cells, without rucaparib
[36] = at 0.0781 µM, OCI-C5x cells, with rucaparib 10 µM, 100% = cells with rucaparib alone
[37] = at 0.0781 µM, OCI-C5x cells, without rucaparib
[38] = at 0.0781 µM, OCI-P5x cells, with rucaparib 20 µM, 100% = cells with rucaparib alone
[39] = at 0.0781 µM, OCI-P5x cells, without rucaparib
[40] = at 0.313 µM, OCI-C5x cells, with rucaparib 10 µM, 100% = cells with rucaparib alone
[41] = at 0.313 µM, OCI-C5x cells, without rucaparib
[42] = at 0.313 µM, OCI-P5x cells, with rucaparib 20 µM, 100% = cells with rucaparib alone
[43] = at 0.313 µM, OCI-P5x cells, without rucaparib
[44] = at 1.25 µM, OCI-C5x cells, with rucaparib 10 µM, 100% = cells with rucaparib alone
[45] = at 1.25 µM, OCI-C5x cells, without rucaparib
[46] = at 1.25 µM, OCI-P5x cells, with rucaparib 20 µM, 100% = cells with rucaparib alone
[47] = at 1.25 µM, OCI-P5x cells, without rucaparib
[48] = at 5 µM, OCI-C5x cells, with rucaparib 10 µM, 100% = cells with rucaparib alone
[49] = at 5 µM, OCI-C5x cells, without rucaparib
[50] = at 5 µM, OCI-P5x cells, with rucaparib 20 µM, 100% = cells with rucaparib alone
[51] = at 5 µM, OCI-P5x cells, without rucaparib

COc1cccc2nc(-c3cccs3)nc(NN3C(=O)C=C(C)C3=O)c12
active: AC50 [1] 833 nM | AC50 [2] 10500 nM | AC50 [3] 16600 nM | AC50 [4] 296 nM | AC50 [5] 2090 nM | AC50 [6] 1660 nM | AC50 [7] 3720 nM | AC50 [8] 2350 nM | IC50 [9] 7420 nM

CCNC(=O)c1noc(-c2cc(C(C)C)c(O)cc2O)c1-c1ccc(CN2CCOCC2)cc1
2.25: SSMD [11]
7410: cell count [11]
0.0253: z-score [12, 19]
active: AC50 [1] 16.6 nM | AC50 [2] 105 nM | AC50 [3] 74.3 nM | AC50 [4] 52.6 nM | AC50 [5] 33.2 nM | AC50 [6] 11.8 nM | AC50 [7] 4690 nM | AC50 [8] 20.9 nM | z-score [12, 18] 2.88 | viability [13, 22] 98% | viability [13, 26] 69.1% | viability [13, 27] 97.9% | viability [13, 28] 29.2% | viability [13, 29] 12.3% | viability [13, 30] 13.9% | viability [13, 31] 5.95% | viability [13, 32] 9.68% | viability [13, 33] 9.96% | viability [13, 34] 6.4% | viability [13, 35] 4.69% | viability [13, 36] 9.48% | viability [13, 37] 9.56% | viability [13, 38] 6.42% | viability [13, 39] 4.47% | viability [13, 40] 8.98% | viability [13, 41] 9.43% | viability [13, 42] 5.55% | viability [13, 43] 3.94% | viability [13, 44] 10.6% | viability [13, 45] 9.54% | viability [13, 46] 4.83% | viability [13, 47] 3.83% | viability [13, 48] 9.11% | viability [13, 49] 9.15% | viability [13, 50] 3.61% | viability [13, 51] 2.59%
inactive: outcome [9] | fold change [10, 14] 1.03 | plate-normalised HSF1 focus index [11] 1.08 | viability [13, 20] 136% | viability [13, 21] 129% | viability [13, 23] 112% | viability [13, 24] 131% | viability [13, 25] 137%
1340: cell count [10, 16]
0.796: fold change [10, 15]
1290: cell count [10, 17]

Cc1cnc(Nc2ccc(F)cc2Cl)nc1-c1c[nH]c(C(=O)N[C@H](CO)c2cccc(Cl)c2)c1
active: AC50 [1] 1320 nM | AC50 [2] 18700 nM | AC50 [3] 833 nM | AC50 [4] 469 nM | AC50 [5] 1320 nM | AC50 [6] 2090 nM | AC50 [7] 18700 nM | AC50 [8] 833 nM | IC50 [9] 9340 nM

COc1ccc2c(OCc3nnc4ccc(-c5ccccc5)nn34)ccnc2c1
inactive: outcome [1] | outcome [2] | outcome [3] | outcome [4] | outcome [5] | outcome [6] | outcome [7] | outcome [8] | outcome [9]

C[C@H](O)[C@@H]1C(=O)N2C(C(=O)O)=C(S[C@@H]3CN[C@H](CNS(N)(=O)=O)C3)[C@@H](C)[C@@H]12
inactive: outcome [1] | outcome [2] | outcome [3] | outcome [4] | outcome [5] | outcome [6] | outcome [7] | outcome [8] | outcome [9]

COc1ncc(-c2ccc3nccc(-c4ccnnc4)c3c2)cc1NS(=O)(=O)c1ccc(F)cc1F
-1.81: SSMD [11]
-2.62: z-score [12, 19]
active: AC50 [1] 26.3 nM | AC50 [2] 46.9 nM | AC50 [3] 1660 nM | AC50 [4] 10.5 nM | AC50 [5] 46.8 nM | AC50 [6] 16.6 nM | AC50 [7] 33.2 nM | AC50 [8] 93.4 nM | IC50 [9] 105 nM | viability [13, 22] 86.7% | viability [13, 23] 84.8% | viability [13, 24] 84.7% | viability [13, 25] 89.8% | viability [13, 26] 67.8% | viability [13, 27] 69.1% | viability [13, 28] 62.5% | viability [13, 29] 53.2% | viability [13, 30] 43.9% | viability [13, 31] 46.3% | viability [13, 32] 39.4% | viability [13, 33] 37.6% | viability [13, 34] 31.6% | viability [13, 35] 27% | viability [13, 36] 32.8% | viability [13, 37] 30.6% | viability [13, 38] 24.3% | viability [13, 39] 17.1% | viability [13, 40] 23.7% | viability [13, 41] 23.6% | viability [13, 42] 17.6% | viability [13, 43] 11% | viability [13, 44] 23.9% | viability [13, 45] 23.5% | viability [13, 46] 13.9% | viability [13, 47] 8.06% | viability [13, 48] 10.5% | viability [13, 49] 9.68% | viability [13, 50] 2.14% | viability [13, 51] 1.41%
1270: cell count [10, 16]
0.656: fold change [10, 15]
1220: cell count [10, 17]
inactive: fold change [10, 14] 1.04 | plate-normalised HSF1 focus index [11] 0.907 | z-score [12, 18] 1.15 | viability [13, 20] 107% | viability [13, 21] 105%
6380: cell count [11]

CCn1cc(-c2ccnc3[nH]c(-c4cccc(CN(C)C)c4)cc23)c(-c2ccc(NC(=O)N(C)C)cc2)n1
active: AC50 [1] 590 nM | AC50 [2] 13200 nM | AC50 [3] 16600 nM | AC50 [4] 209 nM | AC50 [5] 8330 nM | AC50 [6] 525 nM | AC50 [7] 20900 nM | AC50 [8] 11800 nM | IC50 [9] 7420 nM
